Source: PubChem BioAssay (NCATS)
Inconclusive results are not listed. Unmarked numbers belong to inactive results. Calls of active or inactive are those of the source. Unless noted, calls come from the whole dose curve; as a rule, active = well fitted curve in the direction sought with a large enough effect; inconclusive = small, poorly fitted or top-dose-only effect, or another doubt; inactive = no such curve, though single readings can be large; an effect the other way counts as inactive or inconclusive. *1 amine or outer side, *2 acyl side, *3 side chain or, on linkers, in order; H or OH if unused. Where a SMILES comes first, the peptide text is derived from it. [ ]: non-standard residue; d: D form. X13 = O=C(C(CC(O)CO)O[*:1])[*:2]; NMeV = CN[CH](C(=O)O)C(C)C; NMeA = CN[CH](C)C(=O)O; βAla = NCCC(=O)O

Molecular target: Cytochrome P450 2C9 (Homo sapiens) (UniProt P11712)
Sequence (P11712 whole entry, looked up): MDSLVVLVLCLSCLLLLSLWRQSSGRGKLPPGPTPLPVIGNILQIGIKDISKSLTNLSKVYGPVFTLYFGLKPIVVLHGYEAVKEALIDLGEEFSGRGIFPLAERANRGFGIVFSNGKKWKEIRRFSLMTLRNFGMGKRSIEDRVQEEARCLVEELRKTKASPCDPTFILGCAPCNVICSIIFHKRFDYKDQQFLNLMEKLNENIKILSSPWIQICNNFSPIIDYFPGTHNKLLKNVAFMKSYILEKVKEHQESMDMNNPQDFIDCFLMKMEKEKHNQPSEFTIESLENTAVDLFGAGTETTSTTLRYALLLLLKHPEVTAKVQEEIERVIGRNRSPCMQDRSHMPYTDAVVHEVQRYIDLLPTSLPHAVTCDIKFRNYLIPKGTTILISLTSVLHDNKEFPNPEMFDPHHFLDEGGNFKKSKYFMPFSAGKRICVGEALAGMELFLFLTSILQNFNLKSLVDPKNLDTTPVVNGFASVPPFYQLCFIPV
Experiment: Cytochrome P450 family 2 subfamily C member 9 (CYP2C9) small molecule antagonists: luciferase biochemical (cell-free) qHTS assay (AID 1645842; active = well fitted curve in the direction sought with a large enough effect in the repeat runs; an effect the other way counts as inactive or inconclusive; note: nearly all actives have a fitted effect of over 55% in size; for activity change, negative = inhibition: % is set by controls: 0 for no effect and ±100 for the full control effect)
Settings: P450-Glo CYP2C9 enzyme assay, luciferin luminescence; series mostly up to 57.4 µM; activity change, negative = inhibition: at the top concentration
In short: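 P450-Glo CYP2C9 system: proluciferin substrate with enzyme in mix containing 0.4% BSA, 10 min at room temperature, then NADPH regeneration solution added and incubated 1 h at 37C. Detection reagent stopped reaction; luminescence read after 20 min as RLU.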
Potency is the fitted concentration of half-maximal effect.

Q: Which “activity change, negative = inhibition” value does the source give for `CC(C)Oc1ccc(-c2nc(-c3cccc4c3CCC4NCCC(=O)O)no2)cc1C#N` (configuration not stated) here?
A: The value was 11.4%.

Q: For `COc1cn(-c2ccc(-n3cccn3)cc2F)nc(-c2ccnn2-c2ccccc2)c1=O`, which Potency is on record?
A: The Potency was 15.1 µM (active).

Q: Which Potency does the source give for `COc1cc(OC)cc(-c2ccc3c(-c4ccc(F)cc4)[nH]nc3n2)c1` here?
A: Its Potency is 7.56 µM (active).

Q: For `O=C(N[C@@H]1CC[C@@H](c2cccc(F)c2F)CN(CC(F)(F)F)C1=O)N1CCC(n2c(=O)[nH]c3ncccc32)CC1`, which Potency is on record?
A: The Potency was 12 µM (active).

Q: For `CN1CCN(C2=Nc3ccccc3Nc3ccc(O)cc32)CC1`, which “activity change, negative = inhibition” value is on record?
A: The value was -22.6%.

Q: Which “activity change, negative = inhibition” value does the source give for `O=C(CC1CC(c2ccc(F)cc2F)=NO1)N1CCOCC1` (configuration not stated) here?
A: Its value is -15.3%.

Q: Which Potency does the source give for `NCCCCN(Cc1nc2ccccc2[nH]1)[C@H]1CCCc2cccnc21` here?
A: The Potency was 6.74 µM (active).

Q: With `NC(=O)[C@@H]1CC[C@H](c2ccc(OCc3ccccc3F)cc2)N1` as the compound, how does the “activity change, negative = inhibition” value read?
A: Its value is -17.9%.

Q: For `O=C(Nc1cc(-c2ccccc2)nn1-c1ccccc1)c1ccc([N+](=O)[O-])cc1`, which Potency is on record?
A: The Potency was 1.51 µM (active).

Q: Which Potency does the source give for `Fc1ccccc1-c1nc2ccn(Cc3ccc(-c4ccc(C(F)(F)F)cc4C(F)(F)F)nn3)cc-2n1` here?
A: The Potency was 23.9 µM (active).

Q: With `Cc1cc(C)c2nc(-c3ccccn3)cc(C(=O)Nc3ccc(S(=O)(=O)Nc4onc(C)c4C)cc3)c2c1` as the compound, how does the Potency read?
A: The Potency was 26.8 µM (active).

Q: For `NC(=O)c1ccc(F)c2c1C[C@@H](N(C1CCC1)C1CCC1)CO2`, which “activity change, negative = inhibition” value is on record?
A: Its value is -19.3%.

Q: Which Potency does the source give for `COc1ccc(CCc2nc3cc(-c4c(C)noc4C)ccc3n2C[C@H](C)N2CCOCC2)cc1Cl` here?
A: Its Potency is 15.1 µM (active).

Q: With `Cc1ccc(C)c(NC(=O)CNS(=O)(=O)c2ccc3[nH]c(=O)oc3c2)c1` as the compound, how does the “activity change, negative = inhibition” value read?
A: The value was 40.9%.

Q: Which Potency does the source give for `COc1ccc(-n2c(=O)[nH]c3cc(C(=O)NCc4ccc(Cl)cc4)sc3c2=O)nc1OC` here?
A: The Potency was 9.52 µM (active).

Q: Which Potency does the source give for `CN(C)C(=O)C(O)C(Cc1ccccc1)NC(=O)c1cc2cc(Cl)ccc2[nH]1` (configuration not stated) here?
A: Its Potency is 10.7 µM (active).

Q: For `O=C(N[C@H](Cc1ccccc1)C(=O)O)c1sc2cc(F)ccc2c1Cl`, which Potency is on record?
A: The Potency was 16.9 µM (active).

Q: Which Potency does the source give for `CS(=O)(=O)c1ccccc1N1CCN(c2nc3c(c(=O)[nH]2)CSCC3)CC1` here?
A: Its Potency is 8.49 µM (active).

Q: For `On1ncc(C2CCNCC2)c1-c1cccc(-c2ccccc2)c1`, which “activity change, negative = inhibition” value is on record?
A: The value was -27.4%.

Q: For `O=C(NCC(=O)N1CCCC1)Nc1ccc2ccccc2c1`, which “activity change, negative = inhibition” value is on record?
A: The value was 10.9%.

Molecular target: N-terminal Xaa-Pro-Lys N-methyltransferase 1 (Homo sapiens) (UniProt Q9BV86)
Sequence (Q9BV86 whole entry, looked up): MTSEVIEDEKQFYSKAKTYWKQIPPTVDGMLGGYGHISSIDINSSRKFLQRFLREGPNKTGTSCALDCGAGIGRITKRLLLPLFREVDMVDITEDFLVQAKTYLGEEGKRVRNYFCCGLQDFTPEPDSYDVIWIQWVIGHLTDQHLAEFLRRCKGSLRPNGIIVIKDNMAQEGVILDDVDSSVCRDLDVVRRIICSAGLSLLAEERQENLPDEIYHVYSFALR
Experiment: Confirmatory qHTS for Inhibitors of N-terminal methyltransferase 1 (NTMT1): MTaseGlo Assay (AID 1645874); note: nearly all actives have a fitted effect of over 65% in size;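 for activity change, negative = inhibition: luminescence from SAH made as NTMT1 methylates SPKRIA peptide using SAM; 0% = DMSO control and -100% = no-enzyme control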
Settings: NTMT1 enzyme, MTase-Glo SAH luminescence; series mostly up to 51.5 µM; activity change, negative = inhibition: at the top concentration
In short: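 Inhibition was derived from luminescence after SAH-to-ATP conversion, scaled between no-enzyme and DMSO wells, then fitted by 4-parameter Hill. Conditions: 125 nM NTMT1, 100 uM SAM, 1 uM SPKRIA, 30 min RT.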

Q: With `C=Cc1cc2oc(-c3ccc(O)c(F)c3)nc2cc1O` as the compound, how does the Potency read?
A: Its Potency is 31.6 µM (active).

Q: With `O=C(O)c1ccnc2cc(-c3nc4ccccc4n3CCN3CCCCC3)sc12` as the compound, how does the “activity change, negative = inhibition” value read?
A: Its value is -2.49% [at 100 µM].

Q: Which “activity change, negative = inhibition” value does the source give for `O=C(NCCN1CCCC1)c1cc(-c2ccc(CN3CCOCC3)cc2)nc2ccc(F)cc12` here?
A: Its value is 12.3%.

Q: With `CC(C)c1cc2c(c(O)c1O)[C@@]13CCCC(C)(C)C1[C@@H](O)[C@@H]2OC3=O` (some centres not stated) as the compound, how does the “activity change, negative = inhibition” value read?
A: Its value is -5.55%.

Tested on: not listed separately
Experiment: Primary qHTS for inhibitors of nuclear receptor binding SET domain protein 2 (NSD2) in an isogenic RCH-ACV NSD2 p.E1099K mutant (9B) (AID 1645876); note: nearly all actives have a fitted effect of over 70% in size; for activity change, negative = viability loss: % is set by controls: 0 for no effect and ±100 for the full control effect
Settings: RCH-ACV (leukaemia line) NSD2 E1099K (9B) viability, CellTiter-Glo, 72 h; series mostly up to 44.9 µM; activity change, negative = viability loss: at the top concentration

Q: For `CC(C)Oc1ccc(-c2nc(-c3cccc4c3CCC4NCCC(=O)O)no2)cc1C#N` (configuration not stated), which “activity change, negative = viability loss” value is on record?
A: Its value is -5.94%.

Q: For `COc1cn(-c2ccc(-n3cccn3)cc2F)nc(-c2ccnn2-c2ccccc2)c1=O`, which “outcome” value is on record?
A: Its value is “inactive”.

Q: For `COc1cc(OC)cc(-c2ccc3c(-c4ccc(F)cc4)[nH]nc3n2)c1`, which “activity change, negative = viability loss” value is on record?
A: The value was 2.71%.

Q: Which “outcome” value does the source give for `CN1CCN(C2=Nc3ccccc3Nc3ccc(O)cc32)CC1` here?
A: The value was “inactive”.

Q: Which “activity change, negative = viability loss” value does the source give for `CCCC1=CC2=C(CO1)C(=O)C(C)(O)C(OC(=O)c1c(C)cc(OC)cc1O)C2` (configuration not stated) here?
A: The value was -9.72% [at 17.3 µM].

Q: With `C/C=C1/C[N+](C)([O-])C2Cc3c([nH]c4ccccc34)C(=O)CC1C2C(=O)OC` (configuration not stated) as the compound, how does the “activity change, negative = viability loss” value read?
A: Its value is -12.5%.

Q: With `C=C(C)[C@@]1(O)C[C@@]2(C)C(=CC1=O)CC[C@@H](O)[C@@H]2C` as the compound, how does the “activity change, negative = viability loss” value read?
A: The value was -9.62%.

Q: With `O=C(CC1CC(c2ccc(F)cc2F)=NO1)N1CCOCC1` (configuration not stated) as the compound, how does the “activity change, negative = viability loss” value read?
A: Its value is -2.71%.

Q: Which “activity change, negative = viability loss” value does the source give for `NC(=O)[C@@H]1CC[C@H](c2ccc(OCc3ccccc3F)cc2)N1` here?
A: Its value is -10.8%.

Q: For `O=C(Nc1cc(-c2ccccc2)nn1-c1ccccc1)c1ccc([N+](=O)[O-])cc1`, which “activity change, negative = viability loss” value is on record?
A: The value was 2.92%.

Q: For `Fc1ccccc1-c1nc2ccn(Cc3ccc(-c4ccc(C(F)(F)F)cc4C(F)(F)F)nn3)cc-2n1`, which “activity change, negative = viability loss” value is on record?
A: Its value is -17.8%.

Q: Which “activity change, negative = viability loss” value does the source give for `C/C=C1\[C@H](O[C@@H]2O[C@H](CO)[C@@H](O)[C@H](O)[C@H]2O)OC=C(C(=O)OCCc2ccc(O)cc2)[C@H]1CC(=O)OCCc1ccc(O)cc1` here?
A: Its value is -26.3% [at 17.3 µM].

Q: For `COc1ccc(O[C@@H]2O[C@H](CO)[C@@H](O)[C@H](O)[C@H]2O)cc1OC`, which “activity change, negative = viability loss” value is on record?
A: Its value is -4.42%.

Q: With `NC(=O)c1ccc(F)c2c1C[C@@H](N(C1CCC1)C1CCC1)CO2` as the compound, how does the “outcome” value read?
A: The value was “inactive”.

Q: For `CC1(C)CC[C@]2(C(=O)O)CC[C@]3(C)C(=CCC4[C@@]5(C)CC[C@H](O[C@@H]6O[C@H](C(=O)O)[C@@H](O)[C@H](O[C@@H]7O[C@H](CO)[C@H](O)[C@H](O)[C@H]7O)[C@H]6O[C@@H]6O[C@H](CO)[C@@H](O)[C@H](O)[C@H]6O)C(C)(C)C5CC[C@]43C)[C@@H]2C1` (some centres not stated), which activity change, negative = viability loss is on record?
A: Its activity change, negative = viability loss is -9.66% [at 4.96 µM].

Q: Which “activity change, negative = viability loss” value does the source give for `CC1=CC2=C(C)C(=O)[C@](C)(O)[C@H](O)C2=CO1` here?
A: The value was -8.45%.

Q: Which “activity change, negative = viability loss” value does the source give for `C/C=C1/[C@H](O[C@@H]2O[C@H](CO)[C@@H](O)[C@H](O)[C@H]2O)OC=C2C(=O)O[C@@H]3C[C@@H](C(C)CO)[C@H](COC(=O)C[C@H]21)[C@H]3C` (some centres not stated) here?
A: Its value is -23.7% [at 17.3 µM].

Q: Which “activity change, negative = viability loss” value does the source give for `C=C1CCC2[C@](C)(CCC[C@]2(C)C(=O)O)[C@H]1CC/C(C)=C/C(=O)OC` (some centres not stated) here?
A: Its value is -8.82%.

Q: For `O=C(O)c1ccnc2cc(-c3nc4ccccc4n3CCN3CCCCC3)sc12`, which “activity change, negative = viability loss” value is on record?
A: Its value is -16.2%.

Q: With `COc1ccc(/C=C/C(N)=O)cc1OC` as the compound, how does the “activity change, negative = viability loss” value read?
A: Its value is 3.97%.

Q: With `COc1ccc(CCc2nc3cc(-c4c(C)noc4C)ccc3n2C[C@H](C)N2CCOCC2)cc1Cl` as the compound, how does the Potency read?
A: The Potency was 3.65 µM (active).

Q: With `O=C(NCCN1CCCC1)c1cc(-c2ccc(CN3CCOCC3)cc2)nc2ccc(F)cc12` as the compound, how does the “activity change, negative = viability loss” value read?
A: The value was -27.4% [at 17.3 µM].

Q: With `Cc1ccc(C)c(NC(=O)CNS(=O)(=O)c2ccc3[nH]c(=O)oc3c2)c1` as the compound, how does the “activity change, negative = viability loss” value read?
A: Its value is -8.23%.

Q: For `COc1ccc(-n2c(=O)[nH]c3cc(C(=O)NCc4ccc(Cl)cc4)sc3c2=O)nc1OC`, which “activity change, negative = viability loss” value is on record?
A: Its value is -5.82%.

Q: Which “activity change, negative = viability loss” value does the source give for `C/C(=C\CC[C@H](CO)[C@@H]1CC[C@]2(C)C3=C(CC[C@@]12C)[C@@]1(C)CCC(=O)C(C)(C)C1CC3)C(=O)O` (some centres not stated) here?
A: The value was -16.3% [at 17.3 µM].

Q: Which “activity change, negative = viability loss” value does the source give for `CN(C)C(=O)C(O)C(Cc1ccccc1)NC(=O)c1cc2cc(Cl)ccc2[nH]1` (configuration not stated) here?
A: Its value is -15%.

Q: Which “activity change, negative = viability loss” value does the source give for `CC1=C[C@@H]2[C@H]3[C@@H]4O[C@@](C)(CC[C@H]4O)[C@H]3CC(=O)[C@]23C(=O)N[C@@H](CC(C)C)[C@@H]3[C@@H]1C` here?
A: Its value is -0.598%.

Q: Which “activity change, negative = viability loss” value does the source give for `C=C1CCC2C(C)(C)CC(=O)CC2(C)C1CCC(C)CCO` (configuration not stated) here?
A: The value was -23.7%.

Q: With `O=C(N[C@H](Cc1ccccc1)C(=O)O)c1sc2cc(F)ccc2c1Cl` as the compound, how does the “outcome” value read?
A: Its value is “inactive”.

Q: For `CS(=O)(=O)c1ccccc1N1CCN(c2nc3c(c(=O)[nH]2)CSCC3)CC1`, which “outcome” value is on record?
A: The value was “inactive”.

Q: Which “activity change, negative = viability loss” value does the source give for `C=C1C(OC(C)=O)C(=O)C2C(C)(C)C(O)CCC2(C)C1CC(OC(C)=O)/C(C)=C/COC(C)=O` (configuration not stated) here?
A: Its value is -23.3% [at 17.3 µM].

Q: Which “activity change, negative = viability loss” value does the source give for `O=C(NCC(=O)N1CCCC1)Nc1ccc2ccccc2c1` here?
A: Its value is -3.58%.

Q: For `CCC(C)C1NC(=O)C2CCCN2C(=O)C(CC(O)CO)OC(=O)CCNC(=O)C(C)N(C)C(=O)C(C(C)C)N(C)C1=O` (configuration not stated) (cyclo([X13]PI[NMeV][NMeA][βAla]); configuration not given here), which “activity change, negative = viability loss” value is on record?
A: Its value is -22.7% [at 17.3 µM].
